Source: PubChem BioAssay

The compounds below were run against E3 ubiquitin-protein ligase XIAP (Homo sapiens) (UniProt P98170) (assay: small molecules binding XIAP protein – biophysical, small-molecule microarray, fluorescence 635 nm, primary screen (AID 1181;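 also: score merges 667 nm emission and signal to noise over triplicate slides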)). Details: higher = more signal.
Chain of E3 ubiquitin-protein ligase XIAP (Homo sapiens) (P98170 whole entry, looked up): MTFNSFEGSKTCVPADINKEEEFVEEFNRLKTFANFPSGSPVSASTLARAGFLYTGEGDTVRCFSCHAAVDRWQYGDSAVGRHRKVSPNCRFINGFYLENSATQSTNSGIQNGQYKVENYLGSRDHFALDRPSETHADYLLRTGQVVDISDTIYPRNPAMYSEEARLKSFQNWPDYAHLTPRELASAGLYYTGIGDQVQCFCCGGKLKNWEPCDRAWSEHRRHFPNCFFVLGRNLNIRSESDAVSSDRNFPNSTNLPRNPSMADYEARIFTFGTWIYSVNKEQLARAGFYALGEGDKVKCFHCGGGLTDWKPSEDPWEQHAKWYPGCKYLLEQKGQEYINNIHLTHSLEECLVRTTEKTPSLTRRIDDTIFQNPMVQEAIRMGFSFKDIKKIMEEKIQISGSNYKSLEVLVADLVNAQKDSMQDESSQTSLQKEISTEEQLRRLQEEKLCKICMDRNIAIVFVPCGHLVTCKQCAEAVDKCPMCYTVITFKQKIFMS
For `CC(C)OC(=O)C=C1C[C@@H](c2ccc(C#N)cc2)O[C@@H](c2ccc(C#N)cc2)O1`, the composite z-score was -0.0994.
In the case of `CO[C@@H]1COC(=O)CC=C[C@@H](C)COC(=O)[C@H](COCc2ccccc2)NC(=O)CC=C[C@H]1C`, the composite z-score is reported as 0.122.
Work on `CO[C@@H]1COC(=O)CC=C[C@@H](C)[C@@H]2C=C[C@H](O)[C@@H](COC(=O)CCC[C@H]1C)O2` yielded a composite z-score of -0.12.
With `O=C1[C@H]2[C@H]3[C@H](O)[C@H](O)CC(=NO[C@@H]4O[C@H](CO)[C@@H](O)[C@H](O)[C@H]4O)[C@H]3CC[C@H]2C(=O)N1Cc1ccc2c(c1)OCO2` the composite z-score was -0.4.
`C=CC[C@@H]1C=C[C@H](ON=Cc2ccc(C(=O)N3[C@H](c4ccc(C)cc4)[C@@H](C)CC[C@H]3C(=O)OC)cc2)[C@@H](CO)O1` showed a composite z-score of -0.16.
`COCCOC(=O)N1C(=O)[C@@]2(c3cc(C#Cc4ccc(OC)cc4)ccc31)[C@H](c1ccc(O)cc1)N1[C@H](c3ccccc3)[C@H](c3ccccc3)OC(=O)[C@H]1[C@@H]2C(N)=O` was tested, and the composite z-score was -0.0559.
`CC(C)(C)N1CC=CC23O[C@@H]4C=CCCOC(=O)C4[C@H]2C(=O)N(CCCCCO)[C@@H]3C1=O` (some centres not stated) showed a composite z-score of 0.329.
In the case of `COCCOC(=O)N1C(=O)[C@@]2(c3cc(C#Cc4ccc(OC)cc4)ccc31)[C@H](C(=O)N1CCN(c3ncccn3)CC1)[C@H]1C(=O)O[C@H](c3ccccc3)[C@H](c3ccccc3)N1[C@@H]2c1ccc(OCCO)cc1`, the composite z-score is reported as -0.337.
Compound `COC(=O)[C@@H]1CC[C@H](C)[C@@H](c2ccc(C)cc2)N1C(=O)c1ccc(C=NOC(C)CN2CCCCc3nc(C)c(C)cc32)cc1` (some centres not stated) has a composite z-score of 0.147.
Work on `CC(C)CON=C1[C@H]2CCn3c(=O)n(-c4ccccc4)c(=O)n3[C@H]2[C@H](O)[C@@H]2O[C@H]12` yielded a composite z-score of -0.032.
In the case of `COCC(=C=CC[C@@H](O)c1ccccc1OCCO)CCO`, the composite z-score is reported as 0.326.
`O=C1O[C@@H](c2ccccc2)[C@@H](c2ccccc2)N2[C@@H](c3ccc(OCCO)cc3)[C@]3(C(=O)Nc4ccc(C#CCCO)cc43)[C@@H](C(=O)N3CCCCCCC3)[C@H]12` was tested, and the composite z-score was 0.733.
`C#C[C@@H]1Oc2ccccc2S(=O)(=O)N2CCC[C@H]12` showed a composite z-score of -0.38.
In the case of `CCCC[C@H]1OB(O)C[C@H]2C1=C(C)C[C@H]1C(=O)N(C)C(=O)[C@H]12`, the composite z-score is reported as -0.256.
`O=C1[C@H]2[C@H]3[C@H](O)[C@H](O)CC(=NOC[C@@H](O)COCc4ccco4)[C@H]3CC[C@H]2C(=O)N1c1cccc(Oc2ccccc2)c1` was tested, and the composite z-score was -0.295.
For `CC(C)[C@H](NC(=O)OC(C)(C)C)[C@@H](O)CC(=O)OC(C)(C)C`, the composite z-score was -0.102.
With `CO[C@H]1COC(=O)CC=C[C@H](C)[C@@H](NS(=O)(=O)c2ccc(C)cc2)COC(=O)CC=C[C@@H]1C` the composite z-score was -0.255.
Work on `CCOC(=O)CCN1C(=O)[C@H]2[C@H]3[C@H](O)[C@H](O)CC(=O)[C@H]3CC[C@H]2C1=O` yielded a composite z-score of 0.065.
Compound `NC(=O)NCC#Cc1ccc2c(c1)[C@]1(C(=O)N2)[C@H](c2ccc(O)cc2)N2[C@H](c3ccccc3)[C@H](c3ccccc3)OC(=O)[C@H]2[C@@H]1C(=O)N1CCCCCCC1` has a composite z-score of -0.0925.
`CCOC(=O)C[C@H]1[C@H](OC(=O)c2ccc(C(=O)c3ccccc3)cc2)[C@@H](NC(=O)c2ccc(-c3ccccc3)cc2)c2cc(OCCCO)ccc2N1C(=O)c1ccc2ccccc2n1` showed a composite z-score of 0.119.
For `O=C1[C@H]2[C@H]3[C@H](O)[C@H](O)CC(=NO[C@@H]4O[C@H](CO)[C@@H](O)[C@H](O)[C@H]4O)[C@@H]3CC[C@H]2C(=O)N1Cc1ccccc1`, the composite z-score was 0.0689.
`CC(C)(C)N1C(=O)[C@H]2[C@H]3[C@H](O)[C@H](O)CC(=NOCc4ccccc4)[C@@H]3CC[C@H]2C1=O` showed a composite z-score of -0.0735.
Work on `C[C@@H](c1ccccc1)N1C(=O)[C@H]2[C@H]3[C@H](O)C=CC(=O)[C@@H]3CC[C@H]2C1=O` yielded a composite z-score of 0.126.
Work on `CC(C)(C)N1C(=O)[C@H]2[C@H]3[C@H](O)[C@H](O)CC(=NO[C@@H]4O[C@H](CO)[C@@H](O)[C@H](O)[C@H]4O)[C@@H]3CC[C@H]2C1=O` yielded a composite z-score of 0.144.
With `CCOC(=O)NN=C1C[C@@H](O)[C@@H](O)[C@@H]2[C@@H]3C(=O)N(C(C)(C)C)C(=O)[C@@H]3CC[C@@H]12` the composite z-score was 0.167.
With `COC(=O)[C@H](C)NC(=O)CCC1CC(OC(=O)NCCc2ccc(F)cc2)CC2(CCCC(COC(=O)NCCc3ccc(Cl)cc3)O2)O1` (some centres not stated) the composite z-score was -0.0918.
Work on `COc1ccccc1CN1C(=O)c2ccccc2[C@@H](C(=O)NCC(F)(F)F)[C@@H]1c1ccc(CO)cc1` yielded a composite z-score of -0.148.
